Bioassay records from PubChem.
hDAT+cocaine: changed human dopamine transporter uptake under cocaine IC80 | Q01959 | LLC-PK1 hDAT cells, [14C]-dopamine uptake with cocaine IC80; actives deviate in either direction | hit rate 1.3% among 110,000 | B-score at 10 µM;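 active = Z score or B-score, a plate-position-corrected score, falls beyond the plate's 99.7% confidence bounds, in either direction; inactive = both scores lie inside the 99.7% bounds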;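 also: scored against the spread of the other compound wells on the same plate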
TNAP act mid DEA: human TNAP activation, intermediate phosphate acceptor | activation factor at 20 µM | 64,000 tested, under 10 active | P05186 | AID 813 | purified TNAP, CDP-star luminescence, 100 mM DEA, 30 min; stronger effect = higher value; scale: 0 levamisole-inhibited, 1 vehicle-only enzyme;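 active = activation factor of at least 2 at 20 µM, relative to controls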
Target sequence (P05186 whole entry, looked up): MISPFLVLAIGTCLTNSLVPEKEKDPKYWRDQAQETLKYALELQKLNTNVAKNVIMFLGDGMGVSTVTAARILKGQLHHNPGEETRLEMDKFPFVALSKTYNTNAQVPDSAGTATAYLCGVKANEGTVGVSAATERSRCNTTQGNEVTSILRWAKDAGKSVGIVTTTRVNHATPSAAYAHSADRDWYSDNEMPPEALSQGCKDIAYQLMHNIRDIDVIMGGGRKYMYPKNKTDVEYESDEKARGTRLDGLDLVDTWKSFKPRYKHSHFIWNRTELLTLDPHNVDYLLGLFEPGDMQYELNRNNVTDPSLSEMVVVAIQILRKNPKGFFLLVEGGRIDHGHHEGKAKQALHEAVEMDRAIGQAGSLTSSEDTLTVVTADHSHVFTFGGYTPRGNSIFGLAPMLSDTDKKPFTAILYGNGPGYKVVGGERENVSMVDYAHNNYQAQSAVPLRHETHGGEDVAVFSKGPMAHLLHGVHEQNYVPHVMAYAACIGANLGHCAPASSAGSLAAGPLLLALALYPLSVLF
PostGolgi ctrl: growth of the yeast control strain, post-Golgi counter-screen; efflux-deficient yeast background strain, growth absorbance A615, 16 h; inhibition, % at 10 µM; hit rate 5% among 98,000; AID 738
Cav3 T inh: blocks human Cav3.2 T-type calcium channel; Cav3.2-expressing cells, Fluo-4 calcium fluorescence FDSS; stronger effect = lower value; hit rate 4% among 100,000; O95180; B-score at 10 µM;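 active = single-dose well whose peak fluorescence ratio is a statistical outlier from its plate by either plate-standardised score or position-corrected B-score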
PostGolgi yeast: growth inhibition of a yeast mutant, post-Golgi transport screen | post-Golgi transport phenotypic cell assay | inhibition, % at 10 µM | hit rate 0.9% among 98,000;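 also: yeast cells grown in 1536-well plates; yeast grown about 18 h at 30C before absorbance read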
Smad3 inh: Smad3 (human) transcription factor binding inhibition. P84022. inhibition, % at 25 µM. TR-FRET Smad3/Dy647-FoxH1 peptide binding, europium anti-His. AID 630. hit rate 0.29% among 88,000;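 active = compounds that reduce the energy-transfer binding signal between the protein and its labelled peptide by more than half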;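 also: 0% = Smad3 plus labelled peptide maximal FRET and 100% = peptide-only background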
Active calls of the source: *. An excerpt weighted towards active compounds, which were near 8.7% of everything screened. Rule as the data show it, unless noted: active = inhibition above about 30%; inactive = the rest.

How did CC(/C=N/NC(=O)c1ccc(Br)cc1)=C\c1ccccc1 do in these assays?
hDAT+cocaine: 0.4; PostGolgi ctrl: -4; Cav3 T inh: -0.012; PostGolgi yeast: -8; Smad3 inh: 5

Results for CC(C)C(=O)Nc1ccc(NC(=O)c2ccccn2)cn1 ?
hDAT+cocaine: -1.5; TNAP act mid DEA: 0.9; Cav3 T inh: 0.73; Smad3 inh: 13

Results for CCN(CC)S(=O)(=O)c1cc([N+](=O)[O-])ccc1NNC(=O)Nc1ccccc1OC ?
hDAT+cocaine: 0.24; PostGolgi ctrl: 10; Cav3 T inh: -9.1*; PostGolgi yeast: -2; Smad3 inh: 3

What do the screens show for `CCn1cc(SCC(N)=O)c2ccccc21`?
hDAT+cocaine: -1.7; TNAP act mid DEA: 1; PostGolgi ctrl: 7; Cav3 T inh: -0.59; PostGolgi yeast: -18; Smad3 inh: 4

How did O=C(COC(=O)c1ccc(NS(=O)(=O)c2ccc3c(c2)OCCO3)cc1)NCC1CCCO1 (configuration not stated) do in these assays?
hDAT+cocaine: 1.1; TNAP act mid DEA: 1; PostGolgi ctrl: 1; Cav3 T inh: -0.0035; PostGolgi yeast: 0; Smad3 inh: 17

How did CN(C(=O)CCN1C(=O)C(C)(C)Nc2ccccc21)c1ccccc1 do in these assays?
hDAT+cocaine: -0.0058; TNAP act mid DEA: 0.9; PostGolgi ctrl: 1; Cav3 T inh: 0.051; PostGolgi yeast: 10; Smad3 inh: 5

How did Cc1ccccc1Cn1c(=N)n(CC(=O)c2ccco2)c2ccccc21 do in these assays?
hDAT+cocaine: 0.31; TNAP act mid DEA: 0.9; PostGolgi ctrl: 7; Cav3 T inh: -4.2*; PostGolgi yeast: -1; Smad3 inh: 9

What do the screens show for `COC(=O)C(C)N(C(=O)c1cccc2ccccc12)c1c(C)cccc1C` (configuration not stated)?
hDAT+cocaine: -0.84; PostGolgi ctrl: 36*; Cav3 T inh: -7.1*; PostGolgi yeast: 10; Smad3 inh: 2

What do the screens show for `CN(Cc1ccccc1)Cc1nc2c(c(=O)n(C)c(=O)n2C)n1Cc1ccc(F)cc1`?
hDAT+cocaine: -0.32; TNAP act mid DEA: 0.9; PostGolgi ctrl: 27; Cav3 T inh: -4.3*; PostGolgi yeast: -11; Smad3 inh: 7

Results for CCCC[C@@H]1CCCO[C@@](C(=O)NCc2cc(C)n(C)n2)(C(F)(F)F)C1 ?
hDAT+cocaine: 0.48; Cav3 T inh: 1.2

What do the screens show for `O=C(c1cc(-c2ccc(Cl)cc2)on1)N1CCOCC1`?
hDAT+cocaine: 0.88; TNAP act mid DEA: 1; PostGolgi ctrl: 26; Cav3 T inh: 1.3; PostGolgi yeast: -3

What do the screens show for `CCOCCn1c(CN2CCN(c3ccc(F)cc3)CC2)nc2c1c(=O)n(C)c(=O)n2C`?
hDAT+cocaine: 0.19; TNAP act mid DEA: 0.9; PostGolgi ctrl: -4; Cav3 T inh: 0.47; PostGolgi yeast: 3; Smad3 inh: -4

What do the screens show for `CCOC(=O)C1CCCC(NS(=O)(=O)c2ccc(NC(C)=O)cc2)C1` (configuration not stated)?
hDAT+cocaine: -1.2; PostGolgi ctrl: 16; Cav3 T inh: -0.48; PostGolgi yeast: -1; Smad3 inh: 2

What do the screens show for `COc1ccc(Cl)cc1N1Cc2ccccc2C1`?
hDAT+cocaine: -0.76; PostGolgi ctrl: 32*; Cav3 T inh: 0.72; PostGolgi yeast: -5; Smad3 inh: -2

Results for Cn1nccc1C(=O)Nc1ccccc1C(=O)O ?
hDAT+cocaine: -0.24; TNAP act mid DEA: 1.1; PostGolgi ctrl: -3; Cav3 T inh: 0.54; PostGolgi yeast: -5; Smad3 inh: 10

What do the screens show for `Cc1cccc(N(C)C(=O)CCS(=O)(=O)c2cccc3nonc23)c1`?
hDAT+cocaine: 0.5; TNAP act mid DEA: 1; PostGolgi ctrl: -5; Cav3 T inh: 1.6; PostGolgi yeast: 26; Smad3 inh: 10

What do the screens show for `COC(=O)c1cccc(-n2nnnc2SCC(=O)Nc2nc3c(s2)CCCC3)c1`?
hDAT+cocaine: 1.3; TNAP act mid DEA: 0.9; PostGolgi ctrl: 28; Cav3 T inh: -4.8*; PostGolgi yeast: 1; Smad3 inh: -5

How did COc1ccccc1NC(=S)NNC(=O)c1ccc(Cl)cc1Cl do in these assays?
hDAT+cocaine: 0.57; Cav3 T inh: -2.9; Smad3 inh: -1

What do the screens show for `COc1ccc(C2C(C(=O)N3CCCCC3)c3ccccc3C(=O)N2C)cc1` (configuration not stated)?
hDAT+cocaine: -0.074; TNAP act mid DEA: 1; PostGolgi ctrl: 8; Cav3 T inh: -0.33; PostGolgi yeast: 1; Smad3 inh: -8

What do the screens show for `CCOc1ccc(-c2nnc(NC(=O)c3ccc(OCC(C)C)c(OC)c3)o2)cc1`?
hDAT+cocaine: -0.68; TNAP act mid DEA: 0.9; PostGolgi ctrl: 4; Cav3 T inh: -4.2*; PostGolgi yeast: 18; Smad3 inh: -36

Results for NNCCc1ccccc1 ?
hDAT+cocaine: -0.63

What do the screens show for `CCC(C)(C(=O)Nc1ccc2c(c1)OCCO2)N(C(C)=O)c1ccc(C(N)=O)cc1` (configuration not stated)?
hDAT+cocaine: -2.8*; TNAP act mid DEA: 0.9; PostGolgi ctrl: -2; Cav3 T inh: -0.88; PostGolgi yeast: 1; Smad3 inh: 6

What do the screens show for `Cc1nn(Cc2c(Cl)cccc2Cl)c(C)c1NC(=O)c1sc2ccccc2c1Cl`?
hDAT+cocaine: -0.85; PostGolgi ctrl: 13; Cav3 T inh: 0.13; PostGolgi yeast: -13

How did Cc1onc(-c2ccccc2Cl)c1C(=O)NCc1ccco1 do in these assays?
hDAT+cocaine: 1.2; TNAP act mid DEA: 0.9; PostGolgi ctrl: 25; Cav3 T inh: -0.55; PostGolgi yeast: -6; Smad3 inh: 23

Results for O=C(Nc1nnc(-c2ccccc2Cl)o1)c1nc2ccccc2s1 ?
hDAT+cocaine: 0.42; PostGolgi ctrl: 15; Cav3 T inh: -4.5*; PostGolgi yeast: -24; Smad3 inh: -3

What do the screens show for `O=C(Cn1ncc2c3ccccc3n(Cc3ccc(F)cc3)c2c1=O)N1CCN(c2ncccn2)CC1`?
hDAT+cocaine: 2.8*; PostGolgi ctrl: 18; Cav3 T inh: -2.7; PostGolgi yeast: 14; Smad3 inh: -15

What do the screens show for `CCC(C)(C)n1nnnc1C(c1cc2cc(OC)ccc2[nH]c1=O)N1CCc2ccccc21` (configuration not stated)?
hDAT+cocaine: 0.45; TNAP act mid DEA: 1; PostGolgi ctrl: 7; Cav3 T inh: -1.4; PostGolgi yeast: -10; Smad3 inh: 5

Results for Cn1c(C(=O)NCCN2CCc3ccccc3C2)cc2c(=O)n(C)c3ccccc3c21 ?
hDAT+cocaine: 2.8; TNAP act mid DEA: 0.9; PostGolgi ctrl: 34*; Cav3 T inh: 1.3; PostGolgi yeast: -10; Smad3 inh: -2

How did O=C(CCSc1ccc(Cl)cc1)N1CCN(c2ncccn2)CC1 do in these assays?
hDAT+cocaine: 0.93; TNAP act mid DEA: 0.9; PostGolgi ctrl: 6; Cav3 T inh: -4.7*; PostGolgi yeast: 14; Smad3 inh: 11

Results for CCc1ccc(CSc2nccn2-c2ccccc2)cc1 ?
hDAT+cocaine: 0.096; PostGolgi ctrl: 7; Cav3 T inh: -5.4*; PostGolgi yeast: 1

How did Cc1nn(Cc2ccc(Cl)c(Cl)c2)c(C)c1NC(=O)c1sc2ccccc2c1Cl do in these assays?
hDAT+cocaine: 0.55; PostGolgi ctrl: 16; Cav3 T inh: -8.1*; PostGolgi yeast: -7
